# Data taken from PubChem BioAssay (NCATS).
# Records with an inconclusive call do not appear. Entries that show only a call come without a potency. Active and inactive are the calls of the source. Unless noted, the call rests on the fitted dose curve; in most records, active means well fitted curve in the direction sought with a large enough effect; inconclusive means small, poorly fitted or top-dose-only effect, or another doubt; inactive means no such curve, though single readings can be large; an effect the other way counts as inactive or inconclusive.
# Columns and labels:
# [1] = qHTS for Inhibitors of the Aldehyde Dehydrogenase Family (ALDH1A2, ALDH1A3, ALDH2, ALDH3A1) (AID 2061307); further: nearly all actives have a fitted effect of over 50% in size; on potency: test system not described further here; potency means the concentration at half of the fitted maximal effect
# [2] = target: Retinaldehyde dehydrogenase 3 (Homo sapiens) (UniProt P47895); experiment: qHTS for Inhibitors of the Aldehyde Dehydrogenase Family (ALDH1A3) Primary screen (AID 2061315)
# [3] = target: Aldehyde dehydrogenase 1A1 (Homo sapiens) (UniProt P00352); experiment: qHTS for Inhibitors of the Aldehyde Dehydrogenase Family (ALDH1A1) Confirmatory screens (AID 2061316); further: nearly all actives have a fitted effect of over 65% in size; further: potency means the concentration at half of the fitted maximal effect
# [4] = target: Aldehyde dehydrogenase, mitochondrial (Homo sapiens) (UniProt P05091); experiment: qHTS for Inhibitors of the Aldehyde Dehydrogenase Family (ALDH2) Confirmatory screens (AID 2061303; active means well fitted inhibition curve with a large enough effect; title and protocol of this record describe different tests; further: nearly all actives have a fitted effect of over 45% in size; further: potency means the concentration at half of the fitted maximal effect)
# [5] = target: Retinal dehydrogenase 2 (Homo sapiens) (UniProt O94788); experiment: qHTS for Inhibitors of the Aldehyde Dehydrogenase Family (ALDH1A2) Confirmation screens (AID 2061314); further: nearly all actives have a fitted effect of over 65% in size; further: potency means the concentration at half of the fitted maximal effect
# [6] = target: Retinaldehyde dehydrogenase 3 (Homo sapiens) (UniProt P47895); experiment: qHTS for Inhibitors of the Aldehyde Dehydrogenase Family (ALDH1A3) Confirmatory screens (AID 2061311); further: nearly all actives have a fitted effect of over 60% in size; further: potency means the concentration at half of the fitted maximal effect
# [7] = target: Aldehyde dehydrogenase, mitochondrial (Homo sapiens) (UniProt P05091); experiment: qHTS for Inhibitors of the Aldehyde Dehydrogenase Family (ALDH2) Primary screen (AID 2061308); further: nearly all actives have a fitted effect of over 55% in size; further: potency means the concentration at half of the fitted maximal effect
# [8] = target: Retinaldehyde dehydrogenase 3 (Homo sapiens) (UniProt P47895); experiment: qHTS for Inhibitors of the Aldehyde Dehydrogenase Family (ALDH1A3) Validation screen (AID 2061312); further: nearly all actives have a fitted effect of over 45% in size
smiles,measurement,setting,value
Cc1cc(C)c(OP(=O)(OCc2c(-c3ccccc3)no[n+]2[O-])Oc2c(C)cc(C)cc2C)c(C)c1,Potency,[1],12.6 µM (active)
same,Potency,[2],inactive
same,Potency,[3],2.01 µM (active)
N#Cc1c(-c2cc(F)cc(-c3no[n+]([O-])c3C#N)c2)no[n+]1[O-],Potency,[4],0.357 µM (active)
same,Potency,[5],1.59 µM (active)
same,Potency,[3],11.3 µM (active)
CC(=O)OCC1=C(C(=O)O)N2C(=O)C(NC(=O)CCCC(N)C(=O)O)C2SC1 (stereo not drawn),Potency,[4],inactive
same,Potency,[6],inactive
CC(=O)c1ccc(N=[N+]=[N-])cc1,Potency,[1],8.96 µM (active)
C[C@@H]1Cc2c(Cl)cc(C(=O)N[C@@H](Cc3ccccc3)C(=O)O)c(O)c2C(=O)O1,Potency,[4],inactive
same,Potency,[1],inactive
same,Potency,[7],inactive
same,Potency,[5],inactive
same,Potency,[2],inactive
CN1CCN(c2cnc3c(O)ccc(C(=O)O)c3c2)CC1,Potency,[4],inactive
same,Potency,[1],inactive
same,Potency,[7],inactive
same,Potency,[6],12.7 µM (active)
same,Potency,[2],inactive
CC(=O)c1cccc(N=[N+]=[N-])c1,Potency,[1],inactive
NC(N)=Nc1ccc2[nH]c3c(c2c1)C[C@@]1(O)C2Cc4ccc(O)c5c4[C@@]1(CCN2CC1CC1)[C@H]3O5,Potency,[1],inactive
CO[C@@H]1C[C@H](O[C@H]2CC[C@]3(C)C4CC[C@]5(C)[C@@H](C6=CC(=O)OC6)[C@@H](OC(C)=O)C[C@]5(O)C4CC[C@@H]3C2)OC(C)[C@H]1O (stereo partly drawn),Potency,[1],inactive
CCCn1c(C)c(C(=O)c2ccc3ccccc3c2)c2ccccc21,Potency,[1],inactive
same,Potency,[6],inactive
same,Potency,[5],inactive
same,Potency,[3],inactive
COc1cc(O)c2c(c1)CCC[C@@H](O)[C@H](O)C(=O)/C=C\C[C@H](C)OC2=O,Potency,[4],inactive
same,Potency,[7],inactive
same,Potency,[6],inactive
same,Potency,[5],inactive
same,Potency,[2],inactive
Oc1ccc(C2=CCNCC2)cc1O,Potency,[1],inactive
COc1ccc(-c2nc(CS(=O)CC(=O)N3CCC4(CC3)OCCO4)c(C)o2)cc1 (stereo not drawn),Potency,[1],inactive
O=c1[nH]c(CN2CCNCC2)nc2ccccc12,Potency,[1],inactive
O=[N+]([O-])/C=C/c1ccc2c(c1)OCO2,Potency,[1],5.01 µM (active)
same,Potency,[6],15.8 µM (active)
same,Potency,[8],inactive
same,Potency,[5],35.5 µM (active)
same,Potency,[3],3.57 µM (active)
CCc1nn2c(=O)cc(C3=CCNCC3)nc2s1,Potency,[1],inactive
N#C/C(=C\c1ccc(O)c(O)c1)C(N)=S,Potency,[4],8.96 µM (active)
same,Potency,[1],3.18 µM (active)
same,Potency,[6],1.01 µM (active)
same,Potency,[5],5.65 µM (active)
same,Potency,[3],1.42 µM (active)
CCN1C[C@]2(COC(=O)c3ccccc3N3C(=O)C[C@H](C)C3=O)CC[C@H](OC)[C@@]34[C@@H]5C[C@H]6[C@H](OC)[C@@H]5[C@](O)(C[C@@H]6OC)[C@](O)([C@@H](OC)[C@H]23)[C@@H]14,Potency,[4],inactive
same,Potency,[1],inactive
same,Potency,[7],inactive
same,Potency,[6],inactive
same,Potency,[5],inactive
same,Potency,[2],inactive
same,Potency,[3],inactive
CCC(C)C1NC(=O)C(C(C)=O)=C1O (stereo not drawn),Potency,[4],inactive
same,Potency,[1],inactive
same,Potency,[7],inactive
same,Potency,[2],inactive
Cc1cccc(C)c1OP(=O)(OCc1c(-c2ccccc2)no[n+]1[O-])Oc1c(C)cccc1C,Potency,[4],1.12 µM (active)
same,Potency,[1],5.04 µM (active)
same,Potency,[6],12.7 µM (active)
same,Potency,[5],12.7 µM (active)
same,Potency,[2],inactive
COC1CC(OC2CCC3(C=O)C(CCC4C3CCC3(C)C(C5=CC(=O)OC5)CCC43O)C2)OC(C)C1O (stereo not drawn),Potency,[7],inactive
CC1=C(C)C(=O)C(CC[C@](C)(O)CCC[C@H](C)CCC[C@H](C)CCCC(C)C)=C(C)C1=O,Potency,[1],inactive
same,Potency,[7],inactive
same,Potency,[6],10.1 µM (active)
same,Potency,[5],4.49 µM (active)
same,Potency,[3],inactive
CC/C=C/C=C/C1(C)OC(OC)=C(C(=O)C2C(C)C(=O)c3cc(OC)c(O)c(O)c3C2(C)O)C1=O (stereo not drawn),Potency,[1],inactive
same,Potency,[7],inactive
same,Potency,[6],11 µM (active)
CCOc1ccc(CCNC(=O)c2cc3cnccc3n2Cc2cccc(C)n2)cc1OCC,Potency,[4],inactive
same,Potency,[7],inactive
same,Potency,[2],inactive
same,Potency,[3],inactive
Cc1ccc(S(=O)(=O)N[C@@H](CCCCN)C(=O)CCl)cc1,Potency,[4],inactive
same,Potency,[1],inactive
same,Potency,[6],inactive
same,Potency,[5],12.7 µM (active)
C[C@@H]1C[C@@H](O)[C@]2(O)O[C@@H]3C[C@@]4(C=O)C(CC[C@@H]5C4CC[C@]4(C)[C@@H](C6=CC(=O)OC6)CC[C@]54O)C[C@H]3O[C@@H]2O1 (stereo partly drawn),Potency,[7],inactive
CCOc1ccc(CCNC(=O)c2cc3ncccc3n2Cc2cccc(C)n2)cc1OCC,Potency,[4],inactive
same,Potency,[1],inactive
same,Potency,[7],inactive
same,Potency,[5],inactive
same,Potency,[2],inactive
N#Cc1c(-c2cccc(-c3no[n+]([O-])c3C#N)c2)no[n+]1[O-],Potency,[4],1.27 µM (active)
same,Potency,[7],0.282 µM (active)
same,Potency,[5],1.27 µM (active)
same,Potency,[2],inactive
same,Potency,[3],12.7 µM (active)
CC(=O)OCC(N)C(=O)c1ccccc1 (stereo not drawn),Potency,[7],inactive
CCCCCn1c(C)c(C(=O)c2ccc(OC)c3ccccc23)c2ccccc21,Potency,[1],inactive
O=S(=O)(c1ccccc1F)N1CCOc2c(N3CCNCC3)cccc21,Potency,[4],inactive
same,Potency,[1],inactive
same,Potency,[7],inactive
same,Potency,[6],inactive
same,Potency,[5],inactive
same,Potency,[2],inactive
same,Potency,[3],inactive
